# Laboratory results taken from the supplement of paper PMC8728848.
# This excerpt belongs to a sample that is enriched for the strongest signals.
# B1: DCIR (Homo sapiens), Q9UMR7 (protein)
# chain: MTSEITYAEVRFKNEFKSSGINTASSAASKERTAPHKSNTGFPKLLCASLLIFFLLLAISFFIAFVIFFQKYSQLLEKKTTKELVHTTLECVKKNMPVEETAWSCCPKNWKSFSSNCYFISTESASWQDSEKDCARMEAHLLVINTQEEQDFIFQNLQEESAYFVGLSDPEGQRHWQWVDQTPYNESSTFWHPREPSDPNERCVVLNFRKSPKRWGWNDVNCLGPQRSVCEMMKIHL
# How the values were obtained:
# Test in all cases: glycan array binding signal (z-score within array); higher = stronger binding
# Settings in all cases: glycan notation: IUPAC condensed, linker removed
# Fuc(a1-2)Gal(b1-4)Glc = target: Fuc(a1-2)Gal(b1-4)Glc
# Method in brief: (§1)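 The binding signal is a Z-score computed within each array and averaged over linkers. Arrays of the same protein sequence at different concentrations or buffers were also averaged together. Data originate from 3228 arrays in the Consortium for Functional Glycomics database, kept only where the protein sequence was available.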
# [1] = target: Fuc(a1-2)Gal(b1-4)[Fuc(a1-3)]GlcNAc(b1-3)Gal(b1-4)[Fuc(a1-3)]GlcNAc
# Method in brief: as §1
# Fuc(a1-2)GlcNAc = target: Fuc(a1-2)GlcNAc
# Method in brief: as §1
# [2] = target: Fuc(a1-2)[GalNAc(b1-3)]Gal
# Method in brief: as §1
# [3] = target: Fuc(a1-3)[Gal(b1-4)]GlcNAc(b1-4)Gal(b1-4)[Fuc(a1-3)]GlcNAc
# Method in brief: as §1
# Fuc(b1-3)GlcNAc = target: Fuc(b1-3)GlcNAc
# Method in brief: as §1
# Gal(a1-3)Gal(b1-4)GlcNAc = target: Gal(a1-3)Gal(b1-4)GlcNAc
# Method in brief: as §1
# [4] = target: Gal(b1-3)[Fuc(a1-4)]GlcNAc
# Method in brief: as §1
# [5] = target: Gal(b1-4)GalNAc(a1-3)[Fuc(a1-2)]Gal(b1-4)GlcNAc
# Method in brief: as §1
# Gal(b1-4)Glc6S = target: Gal(b1-4)Glc6S
# Method in brief: as §1
# [6] = target: Gal(b1-4)GlcNAc(b1-2)Man(a1-3)[Gal(b1-4)GlcNAc(b1-2)Man(a1-6)]Man(b1-4)GlcNAc(b1-4)GlcNAc
# Method in brief: as §1
# [7] = target: Gal(b1-4)GlcNAc(b1-6)[Gal(b1-3)]GalNAc
# Method in brief: as §1
# Gal3S(b1-4)Glc = target: Gal3S(b1-4)Glc
# Method in brief: as §1
# Gal3S(b1-4)GlcNAc6S = target: Gal3S(b1-4)GlcNAc6S
# Method in brief: as §1
# Gal3S6S(b1-4)GlcNAc6S = target: Gal3S6S(b1-4)GlcNAc6S
# Method in brief: as §1
# Gal6S(b1-4)Glc6S = target: Gal6S(b1-4)Glc6S
# Method in brief: as §1
# GlcNAc(b1-3)Gal = target: GlcNAc(b1-3)Gal
# Method in brief: as §1
# [8] = target: Neu5Ac(a2-3)Gal(b1-4)[Fuc(a1-3)]GlcNAc(b1-3)Gal
# Method in brief: as §1
# [9] = target: Neu5Ac(a2-3)Gal(b1-4)[Fuc(a1-3)]GlcNAc(b1-3)Gal(b1-4)[Fuc(a1-3)]GlcNAc(b1-3)Gal(b1-4)[Fuc(a1-3)]GlcNAc
# Method in brief: as §1
# [10] = target: Neu5Ac(a2-8)Neu5Ac(a2-8)Neu5Ac(a2-3)[GalNAc(b1-4)]Gal(b1-4)Glc
# Method in brief: as §1
binder,measurement,setting,value
B1,glycan array binding signal (z-score),Fuc(a1-2)Gal(b1-4)Glc,-0.479
same,glycan array binding signal (z-score),[1],-0.367
same,glycan array binding signal (z-score),Fuc(a1-2)GlcNAc,-0.484
same,glycan array binding signal (z-score),[2],-0.31
same,glycan array binding signal (z-score),[3],0.076
same,glycan array binding signal (z-score),Fuc(b1-3)GlcNAc,-0.551
same,glycan array binding signal (z-score),Gal(a1-3)Gal(b1-4)GlcNAc,0.183
same,glycan array binding signal (z-score),[4],-0.359
same,glycan array binding signal (z-score),[5],-0.129
same,glycan array binding signal (z-score),Gal(b1-4)Glc6S,0.19
same,glycan array binding signal (z-score),[6],4.96
same,glycan array binding signal (z-score),[7],-0.161
same,glycan array binding signal (z-score),Gal3S(b1-4)Glc,-0.426
same,glycan array binding signal (z-score),Gal3S(b1-4)GlcNAc6S,5.68
same,glycan array binding signal (z-score),Gal3S6S(b1-4)GlcNAc6S,7.43
same,glycan array binding signal (z-score),Gal6S(b1-4)Glc6S,4.52
same,glycan array binding signal (z-score),GlcNAc(b1-3)Gal,-0.245
same,glycan array binding signal (z-score),[8],-0.071
same,glycan array binding signal (z-score),[9],-0.372
same,glycan array binding signal (z-score),[10],-0.052
